# Data published in PubChem BioAssay (NCI).
# Compounds without any hit were thinned out: in the full panel of roughly 83,000, 20% have a hit.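 Values shown are percent growth following 48 h exposure of cells in 96-well plates to a single concentration of compound; below 10 was considered active.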 A number with no mark means an inactive call. The source made the active and inactive calls.
# Tested on: EKVX NSCLC
# Test: NCI-60 one-dose screen, 48 h (100 = growth as untreated, 0 = no growth, -100 = all killed)
# Settings: 10 µM unless noted
row,SMILES,growth
1,O=C(Nc1ccc(O)cc1)C(Cl)(Cl)Cl,98.6%
2,CCCOC(=O)N[C@H]1CCc2c(Br)c(OC)c(OC)c(OC)c2-c2ccc(SC)c(=O)cc21,40.3%
3,CCOC(=O)[C@@H](C)C[C@H](Cc1ccccc1)NC(=O)c1csc([C@@H](C[C@H](C(C)C)N(C)C(=O)[C@@H](NC(=O)[C@H]2CCCCN2C)C(C)(C)CC)OC(C)=O)n1,37.4%
4,CN1CC(CNC(=O)OCc2ccccc2)CC2c3cccc4c3c(cn4C)CC21 (configuration not stated),71.8%
5,COc1ccc(NC([Se])=NC23CC4CC(CC(C4)C2)C3)cc1,-14.3% (active)
6,ClCCN(CCCl)c1ccc(/C=N\N=C\c2ccc(N(CCCl)CCCl)cc2)cc1,47.1%
7,C[C@@]12CC=C3c4nc(Nc5cccc(O)c5)sc4CC[C@]3(C)[C@H]1CC[C@]1(C)C(=O)CC[C@@H]21,71.4%
8,O=[N+]([O-])/C=C\c1ccc(Cl)c(Cl)c1,91.8%
9,CC(C)OC(=O)[C@H](C)NP(=O)(Oc1ccccc1)C1CCCN(O)C1=O (some centres not stated),93.4%
10,COC(=O)CCC1=C(C)c2cc3[n-]c(cc4nc(cc5[n-]c(cc1n2)c(CCC(=O)OC)c5C)C=C4C)cc3C.[Cd+2],62.2%
11,C=CCn1cc(C=C2C(=O)N(C)C(=O)N(C)C2=O)c2ccccc21,84.4%
12,COC(=O)[C@@H](C)C[C@H](Cc1ccccc1)NC(=O)c1nc([C@@H](C[C@H](C(C)C)N(C)C(=O)[C@@H](NC(=O)[C@H]2C[C@H](O)CCN2C)C(C)C)OC(C)=O)sc1C(C)C,35.2%
